Measurements from ChEMBL document CHEMBL4513141, “CO-ADD screening of NIH (USA) - Clinical Collection” (2021).
Measured potencies and affinities stand elsewhere.

Assays:
Klebsiella pneumoniae = conditions: Concentration 20 uM; ASSAY_TEST Inhibition of Bacterial Growth; detection method Absorption (OD600); MEDIA CAMHB; plate type 384well; NBS; CORNING #3640; time 18 hr
Candida albicans = conditions: 20 µM
Cryptococcus neoformans = conditions: Concentration 20 uM; ASSAY_TEST Inhibition of Fungal Growth; detection method Resazurin; Absorption (OD600-OD570); plate type 384well; NBS; CORNING #3640

SMILES | Inhibition (Klebsiella pneumoniae) [%] | Inhibition (Candida albicans) [%] | Inhibition (Cryptococcus neoformans) [%]
CC[C@@H]1/C=C/C=C/C[C@H](C)[C@@H](O)[C@](C)(O)C(=O)[C@H](C)[C@@H](O)[C@H](C)C(=O)[C@H](C)[C@@H](O)[C@H](C)/C=C/C(=O)O[C@H]2[C@@H](C)[C@@H](CC1)O[C@@]1(CC[C@@H](C)[C@@H](C[C@H](C)O)O1)[C@@H]2C | 17.55 | 5.45 | -9.53
COc1ccc2[nH]cc(C3=CCNCC3)c2c1.COc1ccc2[nH]cc(C3=CCNCC3)c2c1.O=C(O)CCC(=O)O | 15.57 | 3.46 | -20.08
Cc1c(OCC(F)(F)F)ccnc1C[S+]([O-])c1nc2ccccc2[nH]1 (stereo unspecified) [LANSOPRAZOLE] | 7.47 | 9.31 | -23.82
NC(=O)C[S+]([O-])C(c1ccccc1)c1ccccc1 (stereo unspecified) [MODAFINIL] | 7.6 | 2.96 | -0.59
CCC1(c2ccc(N)cc2)CCC(=O)NC1=O (stereo unspecified) [AMINOGLUTETHIMIDE] | 3.02 | 2.63 | -5.32
c1ccc(Cn2ccnc2)cc1 | 8.34 | 2.99 | 0.79
Cc1c(O)c(=O)ccn1C [DEFERIPRONE] | 3.55 | 4.97 | -5.92
NS(=O)(=O)c1cc(C2(O)NC(=O)c3ccccc32)ccc1Cl (stereo unspecified) [CHLORTHALIDONE] | 4.57 | 3.92 | -1.27
CCN(CC)CCOC(=O)C(O)(c1ccccc1)c1ccccc1.Cl | 9.09 | 3.32 | -7.17
NC(=O)OCCCc1ccccc1 [PHENPROBAMATE] | 12.49 | 3.16 | -1.72
Cl.NCC(O)c1ccc(O)c(O)c1 (stereo unspecified) | 15.27 | 4.08 | -2.98
Oc1ncnc2[nH]ncc12 [ALLOPURINOL] | 15.5 | 2.36 | -1.92
CCOC(=O)C1=C(COCCN)NC(C)=C(C(=O)OC)C1c1ccccc1Cl (stereo unspecified) [AMLODIPINE] | 0.34 | 4.94 | -10.38
C[N+]1(CCC(C(N)=O)(c2ccccc2)c2ccccc2)CCCCC1.[Br-] [FENPIVERINIUM BROMIDE] | -3.21 | 3.32 | -1.41
CN(C)CCc1c[nH]c2ccc(C[C@H]3COC(=O)N3)cc12 [ZOLMITRIPTAN] | 7.51 | 2.65 | 0.25
c1ccc2c(c1)Nc1ccccc1S2 [PHENOTHIAZINE] | 1.87 | 4.65 | 6.01
CN(C)CCOc1ccc(/C(=C(/CCCl)c2ccccc2)c2ccccc2)cc1.O=C(O)CC(O)(CC(=O)O)C(=O)O [TOREMIFENE CITRATE] | 8.47 | 1.73 | -7.47
CC(O)(CS(=O)(=O)c1ccc(F)cc1)C(=O)Nc1ccc(C#N)c(C(F)(F)F)c1 (stereo unspecified) [BICALUTAMIDE] | 7.16 | -0.48 | -5.03
C[C@]12CC[C@H](O)CC1=CC[C@@H]1[C@@H]2CC[C@]2(C)C(=O)CC[C@@H]12 [PRASTERONE] | 10.09 | 14.5 | 2.55

SMILES | Inhibition (Klebsiella pneumoniae) [%] | Inhibition (Candida albicans) [%] | Inhibition (Cryptococcus neoformans) [%]
CN1C(=O)CN=C(c2ccccc2)c2cc([N+](=O)[O-])ccc21 [NIMETAZEPAM] | 13.4 | 0.89 | -7.7
c1ccc2c3c([nH]c2c1)CNCC3 [TRYPTOLINE] | 13.54 | 3.92 | -5.61
C[C@]12CC[C@H](O)CC1=CC[C@@H]1[C@@H]2CC[C@@]2(C)[C@H]1CC[C@]2(C)O [METHANDRIOL] | 9.75 | 4.69 | 2.63
COc1cc(N)c(Cl)cc1C(=O)NC1CN2CCC1CC2.Cl.O (stereo unspecified) [ZACOPRIDE HYDROCHLORIDE] | -4 | 5.47 | 0.38
C[N+]1(C)CCC(OC(=O)C(O)(c2ccccc2)C2CCCC2)C1.[Br-] (stereo unspecified) [GLYCOPYRRONIUM BROMIDE] | 13.34 | 3.65 | -2.52
CN1[C@@H]2CC[C@H]1CC(OC(=O)C(CO)c1ccccc1)C2 (stereo partly specified) | 9.61 | 0.86 | -0.25
CNCCC(Oc1ccc(C(F)(F)F)cc1)c1ccccc1.Cl (stereo unspecified) [FLUOXETINE HYDROCHLORIDE] | 3.44 | 1.79 | -8.4
CC(C)CC(N(C)C)C1(c2ccc(Cl)cc2)CCC1 (stereo unspecified) [SIBUTRAMINE] | 10.19 | 2.06 | 1.52
CC[C@]1(O)CC[C@H]2[C@@H]3CCC4=CCCC[C@@H]4[C@H]3CC[C@@]21C [ETHYLESTRENOL] | 4.45 | 4.07 | -2.32
CCOC(=O)C1(c2ccccc2)CCN(CCC(C#N)(c2ccccc2)c2ccccc2)CC1.Cl [DIPHENOXYLATE HYDROCHLORIDE] | 2.24 | 4.81 | -16.2
C[C@H](CCC(=O)O)[C@H]1CC[C@H]2[C@@H]3[C@@H](O)C[C@@H]4C[C@H](O)CC[C@]4(C)[C@H]3CC[C@]12C [URSODIOL] | 5.07 | 3.21 | -2.96
COc1cc(-c2ccc(=O)[nH]n2)ccc1OC(F)F [ZARDAVERINE] | 6.98 | 1.79 | 1.74
C=C1C[C@@H]2[C@H](CC[C@]3(C)C(=O)CC[C@@H]23)[C@@]2(C)C=CC(=O)C=C12 [EXEMESTANE] | 6.02 | 5.81 | -8.06
CCCC(C)(COC(N)=O)COC(=O)NC(C)C (stereo unspecified) [CARISOPRODOL] | 4.45 | 4.69 | 4.79
COc1ccc2[nH]cc(CCN)c2c1 [5-METHOXYTRYPTAMINE] | 5.41 | 3.97 | -39.41
O=C(O)C(Cl)Cl [DICHLOROACETIC ACID] | 10.68 | 2.59 | -3.9
CCOC(=O)c1ncn2c1CN(C)C(=O)c1cc(F)ccc1-2 [FLUMAZENIL] | -2 | 0.3 | -8.54
C[C@]12Cc3c[nH]nc3C[C@@H]1CC[C@@H]1[C@@H]2CC[C@@]2(C)[C@H]1CC[C@]2(C)O [STANOZOLOL] | 7.49 | 8.82 | -7.23
Cl.O[C@@H]1CCCC[C@H]1N1CCC(c2ccccc2)CC1 | 4.06 | 3.46 | -7.38

SMILES | Inhibition (Klebsiella pneumoniae) [%] | Inhibition (Candida albicans) [%] | Inhibition (Cryptococcus neoformans) [%]
O=C1Nc2ccc(Cl)cc2C(c2ccccc2Cl)=NC1O (stereo unspecified) [LORAZEPAM] | -5.27 | 5.15 | -2.1
Cl.FC(F)(F)c1cccc(N2CCNCC2)c1 [N- (3-TRIFLUOROMETHYLPHENYL)PIPERAZINE HYDROCHLORIDE (TFMPP)] | 6.51 | 4.36 | -3.92
Cl.O=C1c2cccc3c2[C@H](CCC3)CN1[C@@H]1CN2CCC1CC2 [PALONOSETRON HYDROCHLORIDE] | 8.73 | 2.55 | -0.6
CC[N+](C)(C)c1cccc(O)c1.[Cl-] [EDROPHONIUM CHLORIDE] | 15.01 | 2.22 | -6.73
Fc1ccc([C@@H]2CCNC[C@H]2COc2ccc3c(c2)OCO3)cc1.O=C(O)/C=C\C(=O)O | 6.3 | 2.04 | -6.92
CC[C@@H](C(N)=O)N1CCCC1=O | 13.35 | 2.36 | -2.67
NCCc1ccccn1 | 3.21 | 3.53 | -5.04
Br.COc1ccc2c(c1)[C@]13CCCC[C@@H]1[C@H](C2)N(C)CC3.O [DEXTROMETHORPHAN HYDROBROMIDE] | 8.1 | 2.88 | -7.7
CN/C(=N\CCSCc1nc[nH]c1C)NC#N [CIMETIDINE] | 3.14 | 3.16 | 2.1
O=C1CN=C(c2ccccc2)c2cc([N+](=O)[O-])ccc2N1 [NITRAZEPAM] | 13.18 | 3.29 | 1.38
Cl.NCCc1ccc(O)c(O)c1 [DOPAMINE HYDROCHLORIDE] | 13.84 | -0.19 | -1.49
Cc1ccc(-c2nc3ccc(C)cn3c2CC(=O)N(C)C)cc1.Cc1ccc(-c2nc3ccc(C)cn3c2CC(=O)N(C)C)cc1.O=C(O)C(O)C(O)C(=O)O [ZOLPIDEM TARTRATE] | 6.38 | 4.32 | -1.23
N=C(NCc1ccc(Cl)cc1)SCCCc1c[nH]cn1 [CLOBENPROPIT] | 6.85 | 2.99 | -0.61
Cl.O=C1CC2(CCCC2)CC(=O)N1CCCCN1CCN(c2ncccn2)CC1 [BUSPIRONE HYDROCHLORIDE] | 10.99 | 5.32 | -4.43
O.O=P1(N(CCCl)CCCl)NCCCO1 (stereo unspecified) [CYCLOPHOSPHAMIDE] | 7.22 | 0.13 | 1.2
Brc1c(NC2=NCCN2)ccc2nccnc12 [BRIMONIDINE] | 7.83 | 3.99 | -1.44
CN1CCN(C(=O)O[C@H]2c3nccnc3C(=O)N2c2ccc(Cl)cn2)CC1 [ESZOPICLONE] | -5.59 | 0.3 | 4.31
COc1cc([C@@H]2c3cc4c(cc3[C@H](O)[C@H]3COC(=O)[C@H]23)OCO4)cc(OC)c1OC [PODOFILOX] | 15.68 | 0.66 | -1.83
CCC(COC(=O)c1cc(OC)c(OC)c(OC)c1)(c1ccccc1)N(C)C.O=C(O)/C=C\C(=O)O (stereo unspecified) | 22.71 | 3.77 | -7.66
